Shiga inhibitor: Shiga toxin inhibition; AID 2315; actives 9.2% (n = 290,000); inhibition, % at 38.7 µM; Vero cells, Shiga toxin protein synthesis inhibition reporter; in the data active = inhibition mostly above about 28%, no sharp cut-off; inactive = mostly below about 43%; note: 0% is about no effect
NS1 inh: inhibitors of influenza NS1 protein function | Potency, µM (top dose mostly 46.1 µM), inactives show top-dose activity, positive = more growth | actives 0.4% (n = 270,000); calls by dose curve; note: potency is the fitted concentration of half-maximal effect; actives are rising curves; nearly all actives have a fitted effect of over 50% in size
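A cell-based growth assay was used: compounds that relieve NS1-induced slow growth of budding yeast raise OD600. Assay medium was yeast nitrogen base with ammonium sulphate and -URA supplement, pH 6.0, with 2% galactose.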
FBPA Giardia inh: Giardia lamblia aldolase inhibition; purified Giardia FBPA; Potency, µM (titrated, usually from 59.6 µM), without a hit: at the top dose activity, negative = inhibition, usual class: inhibitors; actives 0.71% (n = 290,000); note: potency is the fitted concentration of half-maximal effect; % is set by controls: 0 for no effect and ±100 for the full control effect; nearly all actives have a fitted effect of over 55% in size
Target sequence (A8B2U2 whole entry, looked up): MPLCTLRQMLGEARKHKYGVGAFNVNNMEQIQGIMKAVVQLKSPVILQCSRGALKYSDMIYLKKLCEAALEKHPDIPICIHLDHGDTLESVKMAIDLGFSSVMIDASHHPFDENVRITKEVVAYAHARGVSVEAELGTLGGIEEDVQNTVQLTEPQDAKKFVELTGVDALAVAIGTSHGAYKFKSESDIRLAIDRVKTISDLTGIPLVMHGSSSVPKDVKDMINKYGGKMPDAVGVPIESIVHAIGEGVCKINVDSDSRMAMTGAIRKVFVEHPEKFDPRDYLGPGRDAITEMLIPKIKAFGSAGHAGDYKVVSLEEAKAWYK
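40 nM FBPA preincubated 10 min at RT with compound (up to 57.5 uM final), then substrate plus GAPDH/TPI/NAD/arsenate coupling and diaphorase/resazurin added. Fluorescence read after 20 min at RT, 525/598 nm.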
LmPK inh: blocks Leishmania mexicana pyruvate kinase activity; Q27686; Potency, µM (doses to about 57.5 µM), inactives show top-dose activity change, negative = inhibition, usual class: inhibitors; purified LmPK, Kinase-Glo ATP luminescence, 1 h; actives 0.37% (n = 290,000); AID 1721; note: potency is the fitted concentration of half-maximal effect; % is set by controls: 0 for no effect and ±100 for the full control effect
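0.1 nM LmPK, 0.5 mM PEP, 0.1 mM ADP; 50 mM imidazole pH 7.2, 7 mM MgCl2, 50 mM KCl; 1 h RT. Kinase-Glo luminescence readout, normalized to no-enzyme (full inhibition) and uninhibited wells.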
CHX counter: affects cycloheximide protein synthesis inhibition readout, counter-screen | actives 12% (n = 300,000) | AID 2314 | cell reporter, cycloheximide protein synthesis inhibition counterscreen | max response, %; in the data active = max response mostly above about 13%, no sharp cut-off; inactive = mostly below about 14%; note: read at 38.3 µM for the half of the compounds with a filed dose; 0% is about no effect
* marks the source's active call; other numbers are inactive results; ? = inconclusive; . = not tested or not shown; [ ] = remark or other dose. Most compounds without a hit are left out; they make up all but 14% or so of the library. Unless noted, calls come from the whole dose curve; as a rule, active = well fitted curve in the direction sought with a large enough effect; inconclusive = small, poorly fitted or top-dose-only effect, or another doubt; inactive = no such curve, though single readings can be large; an effect the other way counts as inactive or inconclusive.

SMILES	Shiga inhibitor	NS1 inh	FBPA Giardia inh	LmPK inh	CHX counter
Fc1ccc(/C=N/Nc2nccnc2Cl)cc1	95.6*	-16.8%	?	?	39.9*
O=C(/C=C/c1c(Cl)nc2ccccn12)N1CCN(c2ccccc2F)CC1	-18.3	8.3%	-0.9%	-1.8%	-1.5
Cn1c2ccccc2c2ncn(CCC3=CCCCC3)c(=O)c21	26.8	-56.1%	-9.9%	-0.5%	16.6*
CC(=O)N1CCCc2cc(S(=O)(=O)N3CCCC(C(=O)N4CCN(c5ccccc5)CC4)C3)ccc21 (centres undefined)	-18.2	?	-5.8%	4.4%	4.2
CSc1cccc(NC(=O)c2ccco2)c1	107.7*	-109.9%	-4.2%	-0.7%	30.5*
O=C(Nc1ccc(F)cc1)c1ccc2c(=O)n3c(nc2c1)CCCCC3	52.0*	-1.7%	-8.5%	0.7%	23.8*
O=C(NNC(=O)C1CCCCC1)c1ccco1	6.1	.	9.7%	9.5%	5.6
N#Cc1c(NC(=O)C2CC2)sc2c1CCCCC2	37.2*	-11.8%	-9.9%	0.3%	31.3*
Cc1cc(NC(=O)c2ccc(COc3ccccc3Cl)o2)no1	18.2	.	-3.3%	13.0%	12.4
COc1cc(NC(=O)c2ccccc2)ccc1NC(=O)c1cc2ccccc2o1	0.6	-3.4%	9.1%	-2.0%	2.9
Cc1ccc2c(c1)N(CC(=O)NCC1COc3ccccc3O1)C(=O)CO2 (centres undefined)	.	-3.3%	.	.	.
CNC(=O)c1cc(C(=O)c2ccccc2Br)c[nH]1	7.0	-5.8%	2.9%	0.3%	7.2
O.O.[Mn].[Mn].[Mn].[OH-].[OH-]	-4.1	.	0.0%	.	-6.4
CCOC(=O)CNC(=O)c1cnn2cccnc12	50.8	2.5%	-8.5%	-0.5%	41.7*
O=C(O)c1c(Sc2ccccc2)c2cc(Cl)ccc2n1Cc1ccc(Cl)cc1	.	.	25.5%	.	.
N=C(N)c1ccc(/C=C\c2ccc(C(=N)N)cc2)cc1	.	-47.8%	.	.	.
O=C(c1ccc(-c2cccc(C(F)(F)F)c2)o1)N1CCOCC1	73.9*	-61.1%	0.1%	-0.4%	37.4*
CCOc1ccc(NC(=O)COc2cccc3c2CCN(Cc2cccnc2)C3=O)cc1	-15.7	4.5%	.	-7.1%	-0.3
CCNc1ncc2nc(C)c(=O)n(Cc3ccc(F)cc3)c2n1	.	.	5.2%	.	.
NS(=O)(=O)c1ccc(NC(=S)NCCc2ccccc2)cc1	10.3	-6.2%	?	1.0%	2.8
O=C(NCc1ccco1)c1ccccc1-c1nc(-c2ccccc2)no1	17.4	-9.2%	0.8%	-0.5%	11.3
COCCn1c(C)cc(/C=N/NC(=O)c2cccnc2)c1C	68.8*	7.9%	1.8%	-6.6%	22.4*
CCC1Cc2cc(O)ccc2C2=C1c1ccc(O)cc1CC2CC (centres undefined)	-9.5	.	-2.3%	.	-8.2
CC1(C(=O)NCCN2CCOCC2)C=CCN1C(=O)c1ccccc1 (centres undefined)	40.7*	-19.0%	0.3%	-0.6%	26.4*
Cc1cc(-n2cc(Br)c(=O)[nH]c2=O)nc(-c2ccccc2)n1	-5.2	-0.1%	10.0%	0.9%	-4.1
SMILES	Shiga inhibitor	NS1 inh	FBPA Giardia inh	LmPK inh	CHX counter
CCOC(=O)C1CCCN(S(=O)(=O)Cc2ccc(Cl)cc2)C1 (centres undefined)	1.4	4.7%	1.8%	1.9%	1.4
Cc1cc(C)c(S(=O)(=O)Nc2nnc(C(C)C)s2)c(C)c1	-1.6	-76.8%	?	-2.0%	0.4
COc1ccc(CNC(=O)CN2C(=O)C3C4C=CC(C4)C3C2=O)cc1 (centres undefined)	-13.1	.	-1.3%	9.1%	1.4
COc1ccccc1Nc1nc(N)nc(CSc2nc(C)cc(C)n2)n1	-19.6	-15.4%	-2.5%	5.9%	6.3
COc1ccccc1/C=C/C(=O)NC(=S)NC(C)C	57.0*	4.3%	-6.8%	0.7%	16.9*
O=C(NCCC[N+]1=CC=N[C@H]1c1ccccc1)N1CCCc2nc(-c3ccc(Br)cc3)ccc21	.	.	-3.0%[12.9 µM]	.	.
COc1ccc(Nc2nc(N)nc(CSc3nccn3C)n2)cc1	73.2*	3.1%	-2.8%	-10.4%	35.9*
COc1nc(SCC(=O)Nc2ccccc2Cl)nc(N(C)C)n1	40.4	-32.4%	15.1%	3.5%	18.3*
CC(C)N(CC(=O)Nc1ccc(Cl)cc1C(F)(F)F)C(=O)CCl	20.6	.	-1.2%	4.4%	20.9*
O=C(Nc1ccc(Cl)c(Cl)c1)OCc1cnc(Cl)s1	15.2	14.0%	-2.4%	3.1%	20.1*
O=C(N/C(=C/c1ccccc1F)C(=O)N1CCCCC1)c1ccccc1	-5.3	11.9%	-0.4%	2.6%	0.4
Cc1cc(C(=O)CS(=O)(=O)c2ccc(Cl)cc2)cc(C)c1O	31.9	-1.4%	-4.9%	0.3%	5.5

High-throughput results deposited in PubChem BioAssay by National Center for Advancing Translational Sciences (NCATS).
